D2 PAM-1: Beta-Arrestin HTS for Positive Allosteric Modulators of the Human D2 Dopamine Receptor: Potentiators. DiscoveRx D2 beta-arrestin cells, luminescence, 90 min; 100% = 57 uM dopamine signal. potentiation, % (concentration not given with the values). hit rate 0.23% among 360,000; in the data active = potentiation above about 50%
Target sequence (P14416 whole entry, looked up): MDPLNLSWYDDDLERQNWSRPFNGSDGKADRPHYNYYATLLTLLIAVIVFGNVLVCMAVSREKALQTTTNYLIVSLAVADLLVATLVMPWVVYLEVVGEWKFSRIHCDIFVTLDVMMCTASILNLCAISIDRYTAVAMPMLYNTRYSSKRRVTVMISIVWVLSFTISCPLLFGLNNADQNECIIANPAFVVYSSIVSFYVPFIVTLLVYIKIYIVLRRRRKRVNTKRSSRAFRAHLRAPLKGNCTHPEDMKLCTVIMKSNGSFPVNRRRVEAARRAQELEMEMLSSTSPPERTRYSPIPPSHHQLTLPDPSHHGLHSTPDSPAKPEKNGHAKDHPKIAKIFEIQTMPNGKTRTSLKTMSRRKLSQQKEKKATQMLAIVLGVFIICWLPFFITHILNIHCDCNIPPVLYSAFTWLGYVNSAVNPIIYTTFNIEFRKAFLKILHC
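D2 cells co-treated with compound plus 50 nM dopamine (EC20) for 90 min at 37 deg C to detect potentiation. Beta-arrestin recruitment was read as enzyme-fragment luminescence after 1 h at ambient temperature. Full response was set by 57 uM dopamine.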
D2 PAM-2: HTS Assay for Positive Allosteric Modulators of the Human D2 Dopamine Receptor: Primary Screen for Potentiators | D(2) dopamine receptor (Homo sapiens), P14416 | HEK293 T-REx D2, calcium flux, EC20 dopamine potentiation | potentiation, % at 10 µM | hit rate 0.34% among 340,000 | AID 485347, 2010;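 active = potentiation over 3 SD above the plate norm, cut at about 30% in these data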
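Potentiation of an EC20 dopamine calcium response measured kinetically over 180 s, after a preceding 180 s compound-only read flagging agonists. Cells: inducible Hek293 Trex D2 line, 4000/well, cultured overnight at 30 C before dye loading.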
D2 ag-1: Beta-Arrestin HTS for Positive Allosteric Modulators of the Human D2 Dopamine Receptor: Agonists | DiscoveRx PathHunter D2 beta-arrestin, luminescence, 90 min; 100% = 57 uM dopamine signal | activation, % (no concentration beside the values) | hit rate 0.084% among 360,000; in the data active = activation above about 40%
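DiscoveRx PathHunter D2 beta-arrestin cells (2,100/well) attached overnight, then compound-stimulated 90 min at 37 C in HBSS/10 mM HEPES/0.1% Tween-20 buffer; beta-galactosidase complementation read by luminescence after 1 h at ambient temperature. Dopamine 57 uM final (EC100) as control.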
D2 ag-2: HTS Assay for Allosteric Agonists of the Human D2 Dopamine Receptor: Primary Screen for Agonists; HEK293 T-REx D2 cells, calcium flux agonist mode; activation, % at 2 µM; hit rate 0.53% among 340,000; AID 485358, 2010;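 active = activation over 3 SD above normal in the single-dose calcium agonist read, cut at about 30% in these data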
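Tetracycline-induced HEK293 Trex cells with D2 receptor force-coupled to calcium signaling, plated overnight at 30 C and loaded with no-wash calcium dye. Calcium flux read kinetically for 180 s after compound addition; responses flag agonists.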
D2 antag: HTS Assay for Allosteric Antagonists of the Human D2 Dopamine Receptor: Primary Screen for Antagonists; D(2) dopamine receptor (Homo sapiens), P14416; HEK293 TREx D2 cells, calcium flux, dopamine EC80; inhibition, % at 10 µM; hit rate 2% among 340,000; AID 485344, 2010; in the data active = inhibition above about 30%; inactive = below that, where a call was filed
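Inhibition of EC80 dopamine-driven calcium flux, recorded kinetically, defines activity here; cells are a tetracycline-induced HEK293 T-REx line expressing force-coupled D2.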
Large screens that a line does not name were inactive. A selection: hits, their analogues and other compounds. The true share with any hit is near 2.4%.

Cc1cc(NC(=O)Cn2c(=O)oc3ccccc32)no1	D2 antag 32.7
O=C(Nc1cccc(C(F)(F)F)c1)C1CCN(S(=O)(=O)c2ccc(N3CCCC3=O)cc2)CC1	D2 antag 64
COc1ccc(-n2nc(C(=O)N3CCN(c4cccc(C)c4C)CC3)c3c4ccccc4n(C)c3c2=O)cc1	none (no result: D2 PAM-1, D2 ag-1, D2 antag)
COc1ccc(CC(=O)NNC2=Nc3cccc4cccc2c34)cc1	none
O=C(NNS(=O)(=O)c1ccc(Cl)cc1)c1sccc1-n1cccc1	none (no result: D2 PAM-2, D2 ag-2, D2 antag)
O=C(Oc1ccc(Cl)c2ccccc12)N1CCCCC1	D2 antag 56
Cc1ccc2c(=O)cc(C(=O)N(Cc3ccc(N(C)C)cc3)C3CCS(=O)(=O)C3)oc2c1 (centres undefined)	none (no result: D2 PAM-1, D2 ag-1, D2 antag)
CCCC(=O)OC1=CN(Cc2ccccc2)S(=O)(=O)c2ccccc21	none (no result: D2 PAM-1, D2 ag-1, D2 antag)
COc1ccc(CCNC(=O)Cc2c(C)c3cc4c(C)coc4cc3oc2=O)cc1OC	none (no result: D2 PAM-1, D2 ag-1, D2 ag-2, D2 antag)
COc1ccc(OC)c(S(=O)(=O)N2c3ccccc3CC2C)c1 (centres undefined)	D2 antag 33
Oc1ccccc1Cn1c(-c2ccccc2O)nc2ccccc21	D2 antag 34
CCCCOc1ccc(C(=O)Oc2cc(C)[nH]c(=O)c2[N+](=O)[O-])cc1	D2 antag 77
NS(=O)(=O)c1ccc(CCNC(=O)C2CCN(S(=O)(=O)c3ccccc3)CC2)cc1	none
O=C(c1ccc2c(c1)N(Cc1ccc(F)cc1)C(=O)c1ccccc1S2(=O)=O)N1CCC(Cc2ccccc2)CC1	none (no result: D2 PAM-1, D2 ag-1, D2 antag)
Cc1ccc(NC(=S)N2CCCC(c3nc4ccccc4[nH]3)C2)cc1 (centres undefined)	none (no result: D2 PAM-2, D2 ag-2, D2 antag)
O=C(C[n+]1ccc(-c2ccccc2)cc1)Nc1ccc([N+](=O)[O-])cc1	D2 antag 37
O=C(N/N=C/c1cccc(Br)c1)c1ccc(Br)cc1	D2 antag 50
Clc1ccc(CN2CCC(Cc3ccccc3)CC2)cc1	D2 antag 48.3
CC1CCc2onc(C(=O)N3CCN(c4ccc(F)cc4)CC3)c2C1 (centres undefined)	none (no result: D2 PAM-1, D2 ag-1, D2 antag)
COc1ccccc1CNc1ccc(-c2nc(C)no2)cc1[N+](=O)[O-]	none (no result: D2 PAM-1, D2 PAM-2, D2 ag-1, D2 antag)
O=C1Cc2ccccc2Sc2c(OCCN3CCCCC3)cccc21	D2 antag 80
O=C(CCCCn1c(=O)c2ccccc2n(Cc2ccc(Cl)cc2)c1=O)NCc1ccccc1Cl	none (no result: D2 PAM-1, D2 ag-1, D2 antag)
Nc1nc(Nc2ccccc2)sc1C(=O)c1ccccc1	none
CC(=O)Nc1cc[n+](C(C)C(=O)c2ccccc2)cc1 (centres undefined)	none
CCCc1nnc(NC(=O)CCS(=O)(=O)c2ccccc2)s1	D2 PAM-2 32
Oc1ccc(-c2ccccc2)cc1CN1CCCCCC1	D2 antag 69
COc1ccccc1N1CCN(CCC(=O)Nc2ccc(F)cc2)CC1	D2 antag 66.4
O=C(c1cc(-c2ccccc2)nc2ccccc12)N1CCCC1	none
CCc1ccc(C(C)NC(=S)NC2CCCCC2)cc1 (centres undefined)	D2 antag 48
Cc1ccc(N2CC(C(=O)N3CCC(C(=O)Nc4cccc(Br)c4)CC3)CC2=O)cc1 (centres undefined)	D2 antag 39
O=C1c2ccccc2NC(c2ccco2)N1NS(=O)(=O)c1ccccc1 (centres undefined)	D2 antag 33
Cc1cc(C)nc(NC(C)(C)C(=O)O)n1	D2 antag 32
Cc1ccc(-c2nc3ccccc3o2)cc1NC(=O)c1cccc2c(Cl)cccc12	none (no result: D2 PAM-1, D2 ag-1, D2 antag)
O=C(Nc1cccc(/C=C/c2ccccn2)c1)c1ccc(-n2cncn2)c([N+](=O)[O-])c1	D2 PAM-1 62.8
O=C(c1cc2c(s1)CCCC2)N1CCN(Cc2ccc3c(c2)OCO3)CC1	D2 antag 75
COc1ccc([N+](=O)[O-])cc1NC(=S)NC(NC(=O)Cc1ccc(OC)c(OC)c1)C(Cl)(Cl)Cl (centres undefined)	D2 antag 74
Cc1cc(C(=O)Nc2ccc([N+](=O)[O-])cn2)cs1	D2 antag 30
O=C(O)c1cc2c(cc1NC(=O)C1CCCC1)OCCO2	D2 antag 33.5
COc1ccc(CNCc2ccco2)cc1OCc1ccccc1	D2 antag 37
O=C(O)c1ccc(N2CCCS2(=O)=O)cc1	D2 antag 34
COc1ccccc1C(=O)Nc1ccc(N2CCN(Cc3ccccc3)CC2)cc1	none
Cc1cc(NC(=O)Cn2ccsc2=N)c([N+](=O)[O-])cc1C	none
CSc1nn(Cc2ccc(F)cc2)c(N)c1S(=O)(=O)c1ccc(Cl)cc1	none (no result: D2 PAM-1, D2 ag-1, D2 antag)
O=C(NC(NNc1ccc([N+](=O)[O-])cc1)(C(F)(F)F)C(F)(F)F)c1ccc(F)cc1	D2 PAM-1 61.2
COc1ccc(/C=C2\SC(N3CCc4ccccc4C3)=NC2=O)cc1OC	D2 antag 53
COc1ccc(-c2cc(=O)oc3cc(OC(C)C(=O)NC(Cc4c[nH]c5ccc(O)cc45)C(=O)O)ccc23)cc1 (centres undefined)	none
O=C(NC1CCCC1)c1ccccc1OCc1ccccc1	none
O=C(CN1CCN(C2CCCCC2)CC1)c1c[nH]c2ccccc12	D2 antag 42
CCOC(=O)c1c(S(=O)(=O)N2CCC(C(=O)Nc3cccc(C#N)c3)CC2)c(C)n(C)c1C	none (no result: D2 PAM-1, D2 ag-1, D2 antag)
Cc1ccc(NCC(=O)N/N=C/c2ccncc2)cc1	D2 antag 49
C=CCn1c(CCNC(=O)c2cccs2)nnc1SCC(=O)Nc1cccc(C(C)=O)c1	D2 antag 33.9
Cc1cccc(N2CCN(C(=O)CNC(=O)c3ccccc3)CC2)c1C	D2 antag 33
Cc1ccc(C)c(N2CCN(C(=O)c3cc(S(=O)(=O)N4CCCC4)c[nH]3)CC2)c1	none (no result: D2 PAM-1, D2 ag-1, D2 antag)
O=C(N/N=C/c1cccc([N+](=O)[O-])c1)c1cc2ccccc2o1	D2 antag 33
Cc1cc(NC(=O)CSc2nc(C(C)C)nc3sc(C)c(C)c23)no1	D2 antag 35.3

From PubChem
